From article PMC5540273 (PLoS ONE, 2017)
“And” between values parts separate entries of the source, which are not always exact repeats. Identical values can stand only once. Like-named read-outs stand apart in the source and are kept apart here.

Legend:
ERN1 = details: concentration: 1 μM, replicates: in singlicate, n = 1
FAK = tested on: T1, FAK; details: concentration: 1 μM, replicates: in singlicate; n = 1
T1 construct: gene PTK2

FER = details: concentration: 1 μM, replicates: in singlicate, n = 1
FES = details: concentration: 1 μM, replicates: in singlicate; n = 1
FGFR1 = details: concentration: 1 μM, replicates: in singlicate, n = 1
FGFR2 = details: concentration: 1 μM, replicates: in singlicate; n = 1
FGFR3 = details: concentration: 1 μM, replicates: in singlicate; n = 1
FGFR4 = details: concentration: 1 μM, replicates: in singlicate; n = 1
FGR = details: concentration: 1 μM, replicates: in singlicate, n = 1
FLT1 = details: concentration: 1 μM, replicates: in singlicate, n = 1
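Also: KINOMEscan kinase panel screen.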

SMILES	%Inh (ERN1) [%]	%Inh (FAK) [%]	%Inh (FER) [%]	%Inh (FES) [%]	%Inh (FGFR1) [%]	%Inh (FGFR2) [%]	%Inh (FGFR3) [%]	%Inh (FGFR4) [%]	%Inh (FGR) [%]	%Inh (FLT1) [%]	%Inh (ERN1; 1 µM)	%Inh (FER; 1 µM)	%Inh (FGFR1; 1 µM)	%Inh (FGR; 1 µM)	%Inh (FLT1; 1 µM)
c1ccc(-c2n[nH]cc2-c2ccnc3ccccc23)nc1 [GW271431]	0	0	31	0	6	0	13	11	26	47					
CC(C)(C)n1cnc2c(N)ncnc21 [SKF-97359]	0	0	45	0	0	0	0	0	8	7					
COc1cc(Nc2nccc(N3CCC(NC(=O)c4cccc(NC(C)=O)c4)C3)n2)cc(OC)c1OC (stereo not shown) [GSK1379754]	22	0	6	11	21	21	25	6	27	44					
Cl.Cl.Cl.Fc1ccc(-c2ncn(C3CCNCC3)c2-c2ccnc(Nc3ccccc3)n2)cc1 [SB-238039]		0		0		0	0	0			19% and 6%	0% and 1%	11% and 0%	60% and 41%	7% and 25%
COc1ccc(COc2cc(-n3cnc4ccccc43)sc2C(N)=O)cc1 [GSK1024304]	2	0	6	16	0	0	1	0	10	24					
CCc1ccnc(/C=C/c2n[nH]c3cc(Sc4ccccc4C(=O)NC)ccc23)c1	0	14	0	0	84	87	83	11	86	100					
COC(=O)Nc1nc2cc(Oc3ccc(NC(=O)Nc4cc(F)ccc4F)cc3)ccc2[nH]1.Cl [GW701424]	0	0	0	0	0	0	19	6	9	99					
Fc1ccc(-c2ncn(CCCN3CCOCC3)c2-c2ccccn2)cc1 [SB-211742]	0	29	0	10	0	0	0	0	27	23					
Fc1ccc(-c2nn3c(OCC(F)(F)F)cccc3c2-c2ccncc2)cc1 [GW514784]	0	0	13	7	0	0	0	0	18	35					
Cn1cc(-c2ccc3c(c2)CCN3C(=O)Cc2ccccc2Cl)c2c(N)ncnc21 [GSK2608885]	37	42	64	22	59	82	43	15	99	98.8					
Cc1cn2c(=O)cc(N3CCOCC3)nc2n1Cc1cccc(Cl)c1Cl [GSK2334006]	0	0	33	8	1	26	18	1	51	34					
CN1c2ccc(NCc3ccc(F)cc3)cc2-c2c(cnn2C)S1(=O)=O	0		0	4	2	2	0	0	0	0					
O=C(NCCNc1ccnc(Nc2ccc(F)cc2)n1)Nc1ccccc1F [GSK1379880]	11	0	11	0	0	0	0	11	3	4					
COCCNC(=O)c1ccc(-c2cc(C(=O)NC3CC3)cc(F)c2C)cc1 [GW868318]	38	3	1	32	17	3	7	3	32	7					
Nc1nccc(-c2c(-c3ccc(F)cc3)ncn2C2CCN(CC(F)(F)F)CC2)n1 [SB-236560]	0	0	4	0	0	0	0	0	0	9					
COc1ccc(Nc2nccc(N3CCC(NC(=O)Nc4cc(C)ccc4C)C3)n2)cc1 (stereo not shown) [GSK1379741]	0	0	0	0	0	0	0	0	5	16					
C[C@@H](Oc1cc(-n2cnc3ccc(NC(=O)NC(C)(C)C)cc32)sc1C(N)=O)c1ccccc1Cl [GSK346294]	13	0	43	0	13	0	30	14	8	46					
[2H]C([2H])(c1cccc(C(F)(F)F)c1C)n1ccn2c(=O)nc(N3CCOCC3)cc12 [GSK2336394]	0	0	33	0	7	16	14	5	12	22					
COc1ccc(Nc2nccc(N3CCC(NC(=O)Nc4cccc(C(C)=O)c4)C3)n2)cc1 (stereo not shown) [GSK1379731]	0	0	12	1	3	0	2	30	20	33					
O=c1cc(N2CCOCC2)nc2n(Cc3cccc(Cl)c3Cl)c(C3CC3)nn12 [GSK2358994]	0	0	3	15	0	1	0	0	9	6					
